Assay results from the supplement of paper PMC12350171.
Where a name gives a salt, the structure may show the parent alone. A number with no mark means an inactive call.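 How the source made its calls: active = normalised median growth AUC below 0.1 of DMSO control; inactive = AUC 0.1 or higher.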

What follows are compounds tested on P. vulgatus RND KO (assay: growth AUC normalised to DMSO control (median) (fraction of control); higher = less growth inhibition, active = hit call of the paper). Conditions: 20 µM.
Method in brief: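 In 96-well plates of mGAM seeded at OD578 0.01, strains that had been passaged twice overnight without oxygen were exposed to approved-drug library compounds at 20 μM with 1% DMSO. Hourly OD578 readings were taken for 24 h in an anaerobic incubator. The trapezoidal-rule area under the curve, with curves truncated at entry into stationary phase, was expressed relative to same-plate vehicle wells as the median of three biological replicates.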
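Further: active when median AUC fell below 0.1.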

SMILES | growth AUC normalised to DMSO control
CN(C)CCCN1c2ccccc2[S+]([O-])c2ccc(Cl)cc21 (configuration not stated) [Chlorpromazine Sulfoxide] | 1.07
Nc1c2ccccc2nc2ccccc12 [Aminacrine] | 1.07
Cc1ccc(=O)n(-c2ccccc2)c1 [Pirfenidone] | 0.932
O=C1Nc2ccccc2C1(c1ccc(O)cc1)c1ccc(O)cc1 [Oxyphenisatin] | 1.04
Nc1ccc2cc3ccc(N)cc3nc2c1 [Proflavine hemisulfate] | 0.996
CS(=O)(=O)c1ccc([C@@H](O)[C@@H](CF)NC(=O)C(Cl)Cl)cc1 [Florfenicol] | 0.0099 (active)
CC(=O)Nc1ccccc1 [Acetanilide] | 0.993
N[C@@H](CCC(=O)N[C@@H](CS)C(=O)NCC(=O)O)C(=O)O [Glutathione] | 0.996
NC(=O)Cc1cccc(C(=O)c2ccccc2)c1N [Nepafenac] | 1.03
OC(CNCC(O)C1CCc2cc(F)ccc2O1)C1CCc2cc(F)ccc2O1 (configuration not stated) [Nebivolol hydrochloride] | 0.957
C=C1CC[C@H](O)C/C1=C/C=C1\CCC[C@]2(C)[C@@H]([C@H](C)CCCC(C)C)CC[C@@H]12 [Cholecalciferol] | 1.05
O=C(O)Cc1csc(-c2ccc(Cl)cc2)n1 [Fenclozic acid] | 1.01
CCCCCNC(=N)N/N=C/c1c[nH]c2ccc(OC)cc12 [Tegaserod maleate] | 0.999
CN(CCCN1c2ccccc2CCc2ccccc21)CC(=O)c1ccc(Cl)cc1 [Lofepramine] | 0.944
CCN(CC)C(=O)C1(c2ccccc2)CC1CN (configuration not stated) [Milnacipran hydrochloride] | 1.02
Nc1ccc(S(=O)(=O)Nc2ccc(Cl)nn2)cc1 [Sulfachloropyridazine] | 1.03

SMILES | growth AUC normalised to DMSO control
O=C1[C@H]2CCCC[C@H]2C(=O)N1CCCCN1CCN(c2nsc3ccccc23)CC1 [Perospirone hydrochloride] | 0.997
O=c1[nH]c(=O)n([C@H]2C[C@H](O)[C@@H](CO)O2)cc1/C=C/Br [Brivudine] | 1.02
CCC(=O)c1c(O)cc(O)cc1O [Flopropione] | 0.985
O=C1OC(c2ccc(O)cc2)(c2ccc(O)cc2)c2ccccc21 [Phenolphthalein] | 0.979
NC(=O)[C@@H]1CCCN1C(=O)[C@H](Cc1c[nH]cn1)NC(=O)[C@@H]1CCC(=O)N1 [Thyrotropin-Releasing Hormone] | 1.05
CC[C@H](C)[C@H](NC(=O)[C@H](Cc1ccc(O)cc1)NC(=O)[C@@H](NC(=O)[C@H](CCCN=C(N)N)NC(=O)[C@@H](N)CC(=O)O)C(C)C)C(=O)N[C@@H](Cc1cnc[nH]1)C(=O)N1CCC[C@H]1C(=O)N[C@@H](Cc1ccccc1)C(=O)O [Angiotensin II (Human) Trifluoroacetic acid salt] | 1.1
CC(=O)Nc1cccc(O)c1 [Metacetamol] | 1
CC(C)c1ccc2oc3nc(N)c(C(=O)O)cc3c(=O)c2c1 [Amlexanox] | 1.02
CCOC(=O)[C@H](CCc1ccccc1)N[C@@H](C)C(=O)N(CC(=O)O)C1Cc2ccccc2C1 [Delapril Hydrochloride] | 1
Cc1nc(C)c(Cl)c(O)c1Cl [Clopidol] | 1.01
CC1=C(C)C(=O)C(C(CCCCCC(=O)O)c2ccccc2)=C(C)C1=O (configuration not stated) [Seratrodast] | 0.944
N[C@@H](C(=O)N[C@@H]1C(=O)N2C(C(=O)O)=C(Cl)CC[C@H]12)c1ccccc1 [Loracarbef] | 0.00871 (active)
Nc1nc2[nH]cc(CCc3ccc(C(=O)N[C@@H](CCC(=O)O)C(=O)O)cc3)c2c(=O)[nH]1 [Pemetrexed disodium] | 1.07
NC(N)=Nc1nc(CSCCN/C=N/S(=O)(=O)c2ccc(Br)cc2)cs1 [Ebrotidine] | 0.995
O=P(O)(O)C(O)(Cn1ccnc1)P(=O)(O)O [Zoledronic acid hydrate] | 0.972
CCOC(=O)OC(C)OC1=C(C(=O)Nc2ccccn2)N(C)S(=O)(=O)c2ccccc21 (configuration not stated) [Ampiroxicam] | 0.999
